Bioassay records from PubChem BioAssay.
The list is not random: actives were taken first. Their share in the collection is about 4.3%.
DRD3 agonist = qHTS of D3 Dopamine Receptor Agonist: qHTS. AID 652048, 2013. actives 0.58% (n = 410,000). max activation, %. D3R DiscoveRx beta-arrestin cells, luminescence, 90 min; in the data active = max activation above about 30%
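Cells at 1500/well, incubated overnight, then treated with pinned compounds (dopamine as control) for 90 min at 37 degrees C. DiscoveRx reagent added for 30 - 60 minutes at room temperature; luminescence read.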
GLP-1R agonist = qHTS of GLP-1 Receptor Agonists. HEK293 GLP-1R CRE-luciferase, luminescence, 4-6 h; cells express a hypersensitive GLP-1R form. Potency, µM (highest dose often 45.6 µM), hits mostly activators. actives 0.007% (n = 380,000)
Target sequence (P43220 whole entry, looked up): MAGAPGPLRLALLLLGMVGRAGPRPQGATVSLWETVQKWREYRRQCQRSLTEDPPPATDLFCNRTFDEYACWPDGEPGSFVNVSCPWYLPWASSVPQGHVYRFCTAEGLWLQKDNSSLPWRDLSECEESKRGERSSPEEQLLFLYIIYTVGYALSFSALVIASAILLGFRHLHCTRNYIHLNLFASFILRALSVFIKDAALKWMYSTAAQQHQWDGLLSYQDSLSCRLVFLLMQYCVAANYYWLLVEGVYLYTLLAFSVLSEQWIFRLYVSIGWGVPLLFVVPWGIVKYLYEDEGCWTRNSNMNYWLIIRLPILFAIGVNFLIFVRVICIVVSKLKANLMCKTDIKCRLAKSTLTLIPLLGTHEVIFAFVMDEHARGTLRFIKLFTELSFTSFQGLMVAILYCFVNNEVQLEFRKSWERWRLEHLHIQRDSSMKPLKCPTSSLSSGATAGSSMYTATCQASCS
GLP-1R inv ag = qHTS of GLP-1 Receptor Inverse Agonists (Inhibition Mode); actives 1.6% (n = 410,000); Glucagon-like peptide 1 receptor (Homo sapiens), P43220; HEK293 GLP-1R CRE-luciferase, luminescence, 24 h; GLP-1R form is constitutively active; Potency, µM (highest dose often 38.3 µM), most hits filed as inhibitors; note: nearly all actives have a fitted effect of over 55% in size
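Assay principle: reduced luminescence from a cAMP-responsive reporter in HEK293 cells co-expressing a constitutively active GLP-1R. Conditions: 24 hr compound incubation, 37 deg C, 5% CO2.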
D3 antag = qHTS of D3 Dopamine Receptor Antagonist: qHTS | actives 2.5% (n = 360,000) | D3R cells, DiscoveRx beta-arrestin luminescence, antagonist mode; stronger effect = lower value | max response, negative = inhibition, %; in the data active = max response below about -50%; inconclusive = no clear call, values can overlap the other calls
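Cells expressing the human receptor were seeded at 1500 cells/well, incubated overnight at 37 degrees C in 5% CO2, then exposed to library compounds with dopamine controls for 90 minutes at 37 degrees C before luminescent detection.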
Hits are given with their value; - = inactive; ? = inconclusive; . = no result shown; [ ] = dose if it differs, or a comment. Unless noted, calls come from the whole dose curve; as a rule, active = well fitted curve in the direction sought with a large enough effect; inconclusive = small, poorly fitted or top-dose-only effect, or another doubt; inactive = no such curve, though single readings can be large; an effect the other way counts as inactive or inconclusive.

SMILES	DRD3 agonist	GLP-1R agonist	GLP-1R inv ag	D3 antag
CC(C)c1ccc(Cc2cnc(NC(=O)c3ccc4c(c3)CC(c3ccccc3)OC4=O)s2)cc1 (centres undefined)	-	.	-	.
CCOC(=O)c1cc(-c2ccccc2)sc1NC(=O)C(C)C	-	-	-	-
Clc1ccc2nc(-c3ccccn3)c(Nc3ccc4c(c3)OCO4)n2c1	-	-	-	-59.7
COc1ccc(-c2nc3ccc(C4=C(C)CC(=O)NN4)cc3[nH]2)cc1	.	-	.	.
COc1ccc(OCC#CCNC(C)(C)C)cc1	-	-	-	-69
Cc1c(C(=O)N2CCN(C)CC2)oc2ccc(S(=O)(=O)N3CCOCC3)cc12	-	-	-	-
Cn1cccc1Cc1nnc(SCC(=O)Nc2ccc3c(c2)OCCO3)n1-c1ccc(F)cc1	-	-	-	-
CCN(CCCNc1ncnc2nc[nH]c12)c1cccc(C)c1	-	-	-	-
CC1CCC(C(C)C)C(OCC(O)CN2CCCC(C)C2)C1 (centres undefined)	-	-	8.9µM	?
COc1cccc(NC(=O)Cn2c(=O)n(-c3ccc(Cl)cc3)c(=O)c3oc4ccccc4c32)c1	-	.	-	.
CC1=Nc2cc(C(=O)NCCCN3CCOCC3)ccc2Sc2c(C)ccc(C)c21	-	-	8.9µM	-
Oc1ccccc1C(Nc1nccs1)c1ccc2cccnc2c1O (centres undefined)	33	-	-	-
O=S(=O)(NCC(c1ccc2c(c1)OCO2)N1CCOCC1)c1ccc(Br)cc1 (centres undefined)	-	-	?	-
Cc1cccc(-c2noc(-c3ccc(NCC4CCCO4)c([N+](=O)[O-])c3)n2)c1 (centres undefined)	-	.	-	.
CCCCCCCCCCCCCCCCCCOP(=O)([O-])OC1CC[N+](C)(C)CC1	-	-	.	.
Cc1ccc(C(c2nnnn2Cc2ccccc2)N2CCN(Cc3ccccc3)CC2)cc1 (centres undefined)	-	-	10µM	?
Cc1onc(-c2ccccc2Cl)c1C(=O)Nc1sc2c(c1C#N)CCC2	-	-	?	-
COc1cc([N+](=O)[O-])cc(/C=N/NC(=O)Cn2nc(C)cc2C)c1O	-	-	?	-59.9
O=C(Nc1cccc(Cl)c1)c1cc(S(=O)(=O)NCCc2ccc(Cl)cc2)ccc1F	-	-	5.62µM	-
CN(CC(=O)N1CCN(Cc2ccccc2)CC1)S(=O)(=O)c1ccc(F)cc1	-	-	-	-59
O=[N+]([O-])c1ccc(OCC(O)CN2CCN(c3ccccc3F)CC2)cc1 (centres undefined)	59	-	?	-
O=C(NCc1ccc(F)cc1)C1CCN(c2ncnc3c2nc2n3CCCCC2)CC1	-	.	-	.
CCC1Oc2ccccc2N(CC(=O)NCCN2CCc3ccccc3C2)C1=O (centres undefined)	-	-	-	-53.3
CN(CCCN1c2ccccc2CCc2ccccc21)CC(=O)c1ccc(Cl)cc1	-	-	.	.
O=C(O)c1ccc(S(=O)(=O)NC2CCCCC2)cc1	-	-	-	-59
SMILES	DRD3 agonist	GLP-1R agonist	GLP-1R inv ag	D3 antag
COc1ccc(/C=N/Nc2ccccc2)cc1Cn1nc(C)c([N+](=O)[O-])c1C	-	-	4µM	-
COC(=O)C1=C[C@@H](C(=O)OC)[C@@H]2C3=C(C(=O)[C@@]2(C)NC(=O)c2ccccc2)[C@H](C)n2c(=O)n(C)c(=O)n2[C@@H]3C1	-	-	-	-
CN1/C(=C\P(=O)(N(C)C)N(C)C)C(C)(C)c2ccccc21	31	-	-	-
O=C(CN1CCOCC1)Nc1ccc(S(=O)(=O)N2CCCCCC2)cc1	31	-	-	-
CCOC(=O)N1CCC(Nc2c(Nc3ccc(C)c(C)c3)c(=O)c2=O)CC1	-	-	-	-71
NC(N)=N/N=C/c1cccc([N+](=O)[O-])c1O	-	-	-	-
Cc1ccc(NC(=S)N(CCCN2CCN(C)CC2)Cc2cccs2)cc1	-	-	-[0.307 µM]	-
Cc1cc(C)c(-n2nnnc2SCC(=O)c2cccs2)c(C)c1	-	-	12.6µM	-
CC1=CC(C)(C)NC(=S)N1c1ccc(C)c(C)c1	-	-	11.2µM	-
COC(=O)CN1C(=O)[C@H]2[C@@H](c3ccc(C)o3)N3C(=O)CN(Cc4ccccn4)C(=O)[C@@]3(Cc3ccccc3)[C@H]2C1=O	39	-	-	-
Cc1ccc(S(=O)(=O)N2CCCCC2)cc1NC(=O)CCOc1ccccc1	-	-	?	-
CCOC(=O)c1oc2ccccc2c1NC(=O)COC	-	-	-	-52.2
CCOc1ccccc1-c1nc(CN2CCCN(C(=O)c3ccco3)CC2)c(C)o1	-	-	-	-79
Cc1ccc2c(c1)c1c(c(=O)n(Cc3ccccc3)c(=O)n1CC(=O)NCc1ccccc1Cl)n2C	-	.	-	.
C[C@@H]1CCCCO[C@@H](CN(C)S(=O)(=O)c2cccs2)[C@@H](C)CN([C@H](C)CO)C(=O)c2cc(NS(=O)(=O)c3ccccc3)ccc2O1	-	-	-	-
c1ccc(COc2ncnc3c2ncn3CCCNCC2CCCO2)cc1 (centres undefined)	-	-	-	-
CN(CC(=O)N1CCN(Cc2ccccc2)CC1)S(=O)(=O)c1ccc(Br)cc1	-	-	?	?
CCCCNCc1cc2ccccc2o1	-	-	-	-51
COc1ccc(F)cc1C(=O)C1CCCN(Cc2cnc(N3CCCC3)s2)C1 (centres undefined)	-	-	-	-59
COc1ccc(CNCc2ccc(C(=O)O)s2)cc1	-	.	-	.
O=C(/C=C/NNC(=O)c1ccccc1)c1ccccc1	-	-	?	-53
Cc1ccc(NC(=O)c2nc(S(C)(=O)=O)ncc2N(Cc2ccco2)Cc2ccco2)cc1C	-	.	?	.
Cc1[nH]oc(=O)c1N=Nc1ccc2[nH]c(=O)[nH]c2c1	-	-	-	-66
CC(CCc1ccccc1)NC(=O)CN1CCN(Cc2ccccc2)C1=O (centres undefined)	31	-	-	-
Cc1ccc(NC(=O)CCN2C(=O)c3ccccc3Sc3ncccc32)c(Cl)c1	-	.	-	.
SMILES	DRD3 agonist	GLP-1R agonist	GLP-1R inv ag	D3 antag
O=C(c1ccc(-c2nc3ccccc3s2)s1)N1CCOCC1	-	-	1.3µM	-
Cc1ccccc1NC(=S)NCCC(c1ccccc1)c1ccccc1	-	-	-	-60
CCC(C)NC(=O)CSc1ccc(Cl)cc1 (centres undefined)	-	-	-	-
COc1ccc(CNC(=O)C(C)OC(=O)CN2C(=O)COc3ccccc32)cc1 (centres undefined)	-	-	-	-
O=C1[O][Bi][O]c2ccccc21	-	-	.	.
COc1cccc(NC(=O)c2oc3ccccc3c2NC(C)=O)c1	-	-	-	-54.7
CCOc1ccc(NC(=O)CN(c2ccc([N+](=O)[O-])cc2)S(=O)(=O)c2ccccc2)cc1	-	?	4µM	?
COc1cccc(NC(=O)CN(C)C(=O)c2cccc(S(=O)(=O)N3CC4(C)CC3CC(C)(C)C4)c2)c1 (centres undefined)	-	-	-	-
Cc1cc(C(=O)NCCCN2CCN(c3cc(Cl)ccc3C)CC2)n(-c2ccccc2)n1	-	-	?	-65
COc1cc(C(=O)N/N=C(\c2ccccc2)c2ccccn2)cc(OC)c1OC	-	-	?	?
